# Rv3671c protease – inhibits the M. tuberculosis serine protease Rv3671c | inhibition, % at 5.96 µM | P9WHR9 | 0.048% of 320,000 active; in the data active means inhibition above about 38%;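 further: extracellular domain of Rv3671c used as enzyme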
# FadD28 FP inh – blocks FadD28 binding to the bisubstrate probe; fluorescence polarization; inhibition, % at 12.5 µM; 0.22% of 360,000 active; in the data active means inhibition above about 8.5%, passing the limit was not always enough
# PrP 5UTR inh – inhibition of PrP 5' UTR reporter expression; inhibition, % (no concentration beside the values); 0.35% of 340,000 active; cell-based PrP 5' UTR mRNA reporter, plate reader; AID 488862; in the data active means inhibition above about 52%
# PrPC surface inh – inhibitors of human cell surface prion protein PrPC; TR-FRET read-out; inhibition, % at 13.8 µM; 0.43% of 370,000 active; AID 720596; in the data active means inhibition above about 24%
# PriA SSB inh – inhibitors of Klebsiella pneumoniae PriA binding to SSB C-terminal tail; 0.6% of 430,000 active; inhibition, % at 33 µM; AlphaScreen SSBct-PriA binding, biotinylated peptide; in the data active means inhibition mostly above about 37%, no sharp cut-off; inactive means mostly below about 20%
# Mtb UGM inh – Mtb UDP-galactopyranose mutase inhibition | P9WIQ1 | purified UGM, fluorescence polarization probe displacement | 0.06% of 320,000 active | inhibition, % at 10 µM; in the data active means inhibition above about 10%, passing the limit was not always enough
# Target sequence (P9WIQ1 whole entry, looked up): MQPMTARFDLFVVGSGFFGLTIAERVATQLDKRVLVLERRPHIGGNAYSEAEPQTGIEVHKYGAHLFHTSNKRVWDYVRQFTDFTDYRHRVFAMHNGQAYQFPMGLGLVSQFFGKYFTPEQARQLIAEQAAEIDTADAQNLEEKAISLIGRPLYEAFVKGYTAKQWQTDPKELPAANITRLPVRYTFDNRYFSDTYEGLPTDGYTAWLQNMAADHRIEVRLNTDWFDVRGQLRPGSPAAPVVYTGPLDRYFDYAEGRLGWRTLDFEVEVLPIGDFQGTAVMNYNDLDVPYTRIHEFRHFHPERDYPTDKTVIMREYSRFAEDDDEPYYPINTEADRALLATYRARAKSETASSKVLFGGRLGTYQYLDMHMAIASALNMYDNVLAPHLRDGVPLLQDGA
# Hits are given with their value; – = inactive; ? = inconclusive; · = no result shown; ! = not confirmed by another sample. Sampled rows, rich in hits. Any-hit rate of the full collection: about 1.2%.
SMILES,Rv3671c protease,FadD28 FP inh,PrP 5UTR inh,PrPC surface inh,PriA SSB inh,Mtb UGM inh
COc1cc(/C=C2\SC(=S)N(NC(=O)c3ccccc3O)C2=O)ccc1O,–,11.5,–,–,–,–
Cc1cccc(NC(=O)CSc2cccc3cccnc23)c1,–,–,–,–,49,–
O=C(N/N=C/c1cn(Cc2cccc(F)c2)c2ccccc12)c1cc(O)cc(O)c1,·,17.0,–,–,·,–
CCc1nnc(C2CCN(C(=O)/C=C\c3ccccc3)CC2)s1,·,·,·,·,–,·
O=C(NCCC(O)c1ccc2c(c1)OCO2)c1ccc(Cl)s1 (centres undefined),·,·,·,·,37,·
O=C(O)[C@@H]1CCCC[C@@H]1C(=O)N1CCc2ccccc2C1CN1C(=O)c2ccccc2C1=O (some centres undefined),–,–,–,–,55,–
COc1ccc(Nc2nc(Nc3ccc4c(c3)OCO4)nc(N3CCOCC3)n2)cc1,·,·,·,·,38,·
Cc1nc(-n2cccc2)sc1C(=O)NC1CC2CCC(C1)N2S(C)(=O)=O (centres undefined),·,·,·,·,–,·
O=C1/C(=C\c2ccco2)SC(=S)N1c1ccc(O)cc1,–,–,–,–,–,–
O=C(Cn1cnc2c(cnn2C2CCS(=O)(=O)C2)c1=O)NCc1ccco1 (centres undefined),·,·,·,·,–,·
c1ccc(C2=NNC(c3ccccn3)=NN2)nc1,–,–,–,–,82!,–
COc1ccccc1OCC(=O)NCCc1ccc2c(c1)CCCN2C,·,·,·,·,45,·
Clc1cccc(-c2ccccn2)n1,·,·,·,·,–,·
COc1cc([N+](=O)[O-])ccc1NC(=S)NNC(=O)c1ccc2c(c1)OCO2,–,?,–,–,–,–
COC(CNC(=O)C(=O)NCC(C)C)c1cccc(F)c1 (centres undefined),·,·,·,·,–,·
CC(C)n1cc(/C=N/Nc2ccc(C(=O)O)cc2)c2ccccc21,–,21.6,–,–,·,–
O=C(NN1C(=O)/C(=C/c2ccc(O)cc2)SC1=S)c1cccc(O)c1,–,19.1,–,–,–,–
Oc1cc(NCCc2cccnc2)cc2cccnc12,–,–,–,–,85,–
CCOc1cccc(C2C(C(=O)c3ccc(C)o3)=C(O)C(=O)N2c2nccs2)c1 (centres undefined),–,–,–,–,–,16
O=C(Nc1nc(-c2ccccn2)cs1)c1sccc1C1CC1,·,·,·,·,114,·
O=C(CSc1nnc([C@@H]2COc3ccccc3O2)o1)Nc1nc(-c2ccccc2)cs1,·,·,·,·,–,·
O=C(Nc1ccccc1)c1ccc(Br)c(S(=O)(=O)Nc2cccnc2)c1,–,–,–,–,–,–
CN(C)CCCNC(=O)c1ccc(-c2cc(O)c3ncccc3c2)cc1,–,–,–,–,83,–
O=C(Cc1csc2nc(-c3ccccc3)cn12)Nc1ccc2c(c1)OCCO2,·,·,·,·,44,·
CC(=O)OC[C@]12CC[C@H]3[C@@](C)(CC[C@H]4C(C)(C)CCC[C@]34C)[C@@H]1C[C@H](C1=CC(=O)O[C@H]1OC(C)=O)O2,–,·,·,·,·,–
SMILES,Rv3671c protease,FadD28 FP inh,PrP 5UTR inh,PrPC surface inh,PriA SSB inh,Mtb UGM inh
Cc1nn(Cc2ccccc2Cl)c2sc(C(=O)NC(C)(C)C)cc12,–,–,–,–,–,–
O=C(Cn1nc2n(c(=O)c1=O)CCN2c1ccc(F)cc1)N1CCc2ccccc21,·,·,·,·,–,·
O=C(NN=CC1C(=O)NC(=S)N(c2ccccc2)C1=O)c1cc(Br)c(O)c(Br)c1 (centres undefined),·,·,·,·,62,·
COc1ccc(NC(=O)c2c(OC)cccc2OC)c(OC)c1,–,–,–,–,67,–
Cc1cccc2sc(NC(=O)C(=O)NCCCN3CCOCC3)nc12,·,·,·,·,–,·
C#CCSc1cccc2cccnc12,·,·,·,·,–,·
O=C(NN1C(=O)/C(=C/C=C/c2ccco2)SC1=S)c1ccncc1,–,30,·,–,–,–
O=C(Nc1nc(-c2ccccn2)cs1)C1COc2ccccc2O1 (centres undefined),–,–,–,–,71,–
CN(CC(=O)Nc1cccc(F)c1)C(=O)Cn1c(=O)cnc2ccccc21,–,55,–,–,–,–
O=C(Nc1nc(-c2ccccc2)c(C(=O)c2ccccc2)s1)c1ccc(Cl)cc1,·,·,·,·,–,·
CCOc1ccc2noc3c2c1C(=O)c1ccccc1-3,–,–,–,–,–,21
O=C(Cc1csc(NS(=O)(=O)c2ccc(Cl)cc2)n1)N1CCN(c2ccccc2)CC1,·,·,·,·,–,·
Cc1ccc(S(=O)(=O)N2CCCCC2)cc1NC(=O)CNc1ccccc1N1CCCC1=O,–,·,–,–,–,–
CSc1ncccc1C(=O)N1CCC(Cc2n[nH]c(=O)n2-c2ccccc2C)CC1,·,·,·,·,–,·
O=C(Nc1nc(-c2ccccn2)cs1)c1cc(-c2ccco2)[nH]n1,·,·,·,·,66,·
Cn1cccc1C(CNC(=O)c1ccc2c(c1)OCO2)N1CCc2ccccc2C1 (centres undefined),·,·,·,·,13,·
CCN(C(=O)COC(=O)c1ccc(O)cc1O)c1c(N)n(Cc2ccccc2)c(=O)[nH]c1=O,–,·,–,–,–,10
O=C(NN1C(=O)/C(=C/c2ccc(Br)cc2)SC1=S)c1cccc(Cl)c1,·,·,·,·,–,·
Cc1ccnc(NS(=O)(=O)c2ccc(NC(=O)CCN3C(=O)c4ccccc4S3(=O)=O)cc2)n1,·,·,·,·,–,·
O=C(CCSc1ccc(Cl)cc1)N1CCOCC1,–,–,–,–,–,–
CCCN1CCCc2cc(CCNS(=O)(=O)Cc3ccccc3Cl)ccc21,·,·,·,·,72,·
CCN(CC)c1ccc(/C=N/NC(=O)c2ccc3nc[nH]c3c2)cc1,–,31,–,–,–,–
O=C(COc1ccc(Br)cc1Br)NC(=S)Nc1cccc(CO)c1,–,–,–,–,–,–
COc1ncc(NS(=O)(=O)c2cccc(C)c2)c(N2CCCC2)n1,·,·,·,·,–,·
O=C(CN1CC(=O)Oc2ccccc21)OCC(=O)c1cccc(Br)c1,–,–,–,·,77,–
SMILES,Rv3671c protease,FadD28 FP inh,PrP 5UTR inh,PrPC surface inh,PriA SSB inh,Mtb UGM inh
CCOC(=O)c1ccccc1NC(=O)Cn1c(=O)n(CCCC(=O)NCc2ccccc2OC)c(=O)c2ccccc21,·,·,·,·,–,·
COc1ccc(Nc2ccc(C(F)(F)F)cc2[N+](=O)[O-])cn1,–,–,–,–,46,–
Cc1cc(=O)n2c(-c3ccc(NS(=O)(=O)c4ccc(C)s4)cc3)csc2n1,·,·,·,·,–,·
O=C(NCCn1ccnc1-c1ncccn1)Nc1c(F)cccc1F,·,·,·,·,86,·
CC1Oc2ccccc2N(CC(=O)Nc2nc(-c3ccccn3)cs2)C1=O (centres undefined),·,·,·,·,58,·
NS(=O)(=O)c1ccc(NN=C/C=C/c2ccccc2[N+](=O)[O-])cc1,·,·,·,·,48,·
Cc1cc(OC(=O)c2ccccc2[N+](=O)[O-])c([N+](=O)[O-])c(=O)[nH]1,–,–,–,–,99,–
CC1CCN(C(=O)CSc2nc3ccccc3s2)CC1,–,–,–,–,–,–
COc1ccccc1-n1ncc2c(C)nnc(SCC(=O)NCc3ccccc3Cl)c21,·,·,·,·,89!,·
O=C(CN1C(=O)S/C(=C\c2ccccc2)C1=O)Nc1cc([N+](=O)[O-])ccc1O,–,18,–,–,–,–

# Source: PubChem BioAssay (several laboratories)
